# Entries with a potency or affinity are not part of this list. Records with an inconclusive call do not appear. Activity calls are given as the source filed them.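 Rule for the calls: active = in every test run, a fitted half-maximal concentration for signal decrease at or below twice the highest tested concentration; inconclusive = runs disagree, flat 30 to 70% decrease, or poor fit; inactive = the rest.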
# Experiment: activation of miR-122 Renilla sensor silencing – cell-based, Huh7 psiCHECK-miR122, Renilla luciferase, cherry-picked, dose response (AID 651956);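 note: Renilla luciferase from a miR-122 sensor reporter so lower signal means miR-122 activation; 0% = median neutral control wells and -100% = median positive control wells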
# Conditions: Huh7 psiCHECK-miR122 Renilla luciferase reporter, 48 h; series mostly up to 35 µM; activity change, negative = signal decrease: at the top concentration
row,SMILES,"activity change, negative = signal decrease"
1,O=C(c1ccccc1)N1C[C@H]2[C@@H](c3ccccc31)[C@@H](CO)N2C(=O)CN1CCOCC1,121% (inactive)
2,COc1ccc(NS(=O)(=O)c2ccc(NC(=O)C(C)(C(F)(F)F)C(F)(F)F)cc2)nn1,-17.6% (inactive)
3,Clc1ccc(CSc2nnc(-c3ccncc3)o2)c(Cl)c1,62.1% (inactive)
4,C[C@@H]1CN([C@@H](C)CO)S(=O)(=O)c2ccc(C3=CCCCC3)cc2O[C@@H]1CN(C)C(=O)Nc1ccc2c(c1)OCO2,-113% (inactive)
5,CCCNC(=O)C[C@H]1CC[C@H]2[C@H](COc3ccc(NC(=O)c4ccc(C(F)(F)F)cc4)cc3C(=O)N2C)O1,11.7% (inactive)
6,CC(C)c1ccc(CNC(=O)CSCC(=O)Nc2ccc3ccccc3c2)cc1,-18.8% (inactive)
7,COc1ccc(CNC(=O)C[C@H]2CC[C@H]3[C@H](COc4ccc(NC(=O)C(C)C)cc4C(=O)N3C)O2)cc1,55.2% (inactive)
8,O=C(COC(=O)c1ccccc1)Nc1cc(Cl)ccc1Oc1ccccc1,-24.7% (inactive)
9,Cc1ccnc(Nc2nc(-c3c(C)nc4sccn34)cs2)c1,-54.8% (inactive)
10,Cc1cc(C(=O)Nc2ccc3c(c2)C(=O)N(C)[C@H]2CC[C@H](CC(=O)N[C@H](C)c4ccccc4)O[C@H]2CO3)no1,77.8% (inactive)
11,CNC(=O)C[C@H]1CC[C@H]2[C@@H](COc3ccc(NC(=O)C4CC4)cc3C(=O)N2C)O1,43.9% (inactive)
12,CC(C)Oc1ccc(C(CCN)C2CCCCC2)cc1 (centres undefined),-110% (inactive)
13,CCN(C[C@H]1[C@H](c2ccccc2)[C@H](CO)N1C(=O)COC)S(C)(=O)=O,-18.1% (inactive)
14,CCC(=O)N1[C@H](CO)[C@H](c2ccccc2)[C@@H]1CN(CC)C(=O)c1ccccc1,-26.6% (inactive)
15,CO[C@@H]1CN(C)C(=O)c2cc(NC(=O)NC(C)C)ccc2OC[C@H](C)N(Cc2cncnc2)C[C@H]1C,40.5% (inactive)
16,CN1C(=O)c2cc(NC(=O)C3CCOCC3)ccc2OC[C@H]2O[C@H](CC(=O)NCc3ccc4c(c3)OCO4)CC[C@@H]21,-23.7% (inactive)
17,CNC[C@H]1Oc2cc(C#CC3CCCC3)ccc2S(=O)(=O)N([C@H](C)CO)C[C@H]1C,-91.6% (inactive)
18,Cc1cc(C)cc(NC(=O)c2ccc(CSc3nnc(C)s3)cc2)c1,-31.2% (inactive)
19,Cn1c(-c2ccc(N)cc2)nc2ccccc21,38.5% (inactive)
20,CC(=O)N1[C@@H](CO)[C@@H](c2ccccc2)[C@@H]1CNC(=O)CN1CCOCC1,-4.92% (inactive)

row,SMILES,"activity change, negative = signal decrease"
1,O=C(Nc1ccc(F)cc1)N1C[C@@H]2[C@H](c3ccccc31)[C@H](CO)N2C(=O)Cc1ccccc1,-22.4% (inactive)
2,COCC(=O)N1[C@H](CO)[C@@H](c2ccccc2)[C@H]1CN(C)C(=O)c1ccncc1,-29.2% (inactive)
3,Cc1nn(C)cc1NC(=O)C[C@H]1CC[C@H]2[C@H](COc3ccc(NC(=O)c4cccc(F)c4)cc3C(=O)N2C)O1,74.4% (inactive)
4,C[C@@H]1CN([C@@H](C)CO)C(=O)c2cccc(NC(=O)Nc3ccc4c(c3)OCO4)c2O[C@@H]1CN(C)Cc1ccc(Oc2ccccc2)cc1,-41.5% (inactive)
5,COCCNC(=O)C[C@H]1CC[C@@H]2[C@H](COc3ccc(NC(=O)c4cnccn4)cc3C(=O)N2C)O1,42% [at 30 µM] (inactive)
6,CC(=O)Nc1ccc2c(c1)C(=O)N(C)[C@@H]1CC[C@@H](CC(=O)NCc3ccc(Cl)cc3)O[C@H]1CO2,-5.46% [at 30 µM] (inactive)
7,COc1cccc(NC(=O)Nc2ccc3c(c2)C(=O)N(C)[C@@H]2CC[C@H](CC(=O)O)O[C@H]2CO3)c1,-9.26% (inactive)
8,CCNC(=O)Nc1ccc2c(c1)C(=O)N(C)[C@H]1CC[C@H](CC(=O)NCCN3CCCC3)O[C@@H]1CO2,16.7% (inactive)
9,CC1CCN(CCc2nc3cc(NC(=O)Nc4ccccc4)ccc3n2C)CC1,30.1% (inactive)
10,CN(C)CCCN(C(=O)CCc1ccccc1)c1nc2ccc(Br)cc2s1,-98.6% (inactive)
11,c1ccc(CCCNCCCn2cnc3c(OCc4ccccc4)ncnc32)cc1,40.4% (inactive)
12,CC(=O)N(C)C[C@@H]1[C@@H](c2ccc(-c3cccc(C#N)c3)cc2)[C@H](CO)N1C(C)=O,92.4% (inactive)
13,CCCNC(=O)C[C@@H]1CC[C@@H]2[C@@H](COc3ccc(NS(=O)(=O)c4ccccc4C)cc3C(=O)N2C)O1,35.3% (inactive)
14,CCOc1cc(-c2nccc3cc(OC)c(OC)cc23)cc(OCC)c1OCC,39.5% (inactive)
15,O=CN1CCN(C(=O)c2ccccc2F)CC1,95.7% (inactive)
16,CNC(=O)C[C@H]1CC[C@@H]2[C@H](COc3ccc(NC(=O)c4ccccc4OC)cc3C(=O)N2C)O1,106% (inactive)
17,CCN(C[C@H]1N[C@H](CO)[C@H]1c1ccc(-c2ccc(F)cc2)cc1)C(=O)COC,-25.8% (inactive)
18,Cc1noc(C)c1NC(=O)Nc1ccc2c(c1)C(=O)N(C)[C@@H]1CC[C@H](CC(=O)N[C@H]3CCN(Cc4ccccc4)C3)O[C@H]1CO2,231% (inactive)
19,Cc1ccc(NCC(=O)c2ccccc2)cc1Cl,215% (inactive)

# — PubChem BioAssay AID651956 (Broad Institute, 2012)
